The source made the active and inactive calls. How the source made its calls: active means hit-call score of the fitted dose curve at least 0.9, where 1 is the maximum; inactive means score below 0.9.

The test can be described thus: CCTE_Harrill_HTTr_Apoptosis_PRF_DMEM_12hr: (Pilot) CCTE's 12-hour Apoptosis Assessment for the High-Throughput Transcriptomics (HTTr) Platform, in MCF-7 cells cultured in phenol red-free DMEM + 10% charcoal-stripped fetal bovine serum, Harrill Lab (AID 2283985). In outline:
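Caspase-3/7 activity by CellEvent Green high content imaging after 12 h compound exposure (eight concentrations) in MCF-7 grown in phenol red-free DMEM plus 10% charcoal-stripped serum; DMSO as baseline.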
As to `Cc1oc(-c2ccccc2)nc1CCOc1ccc(C[C@H](Nc2ccccc2C(=O)c2ccccc2)C(=O)O)cc1`, the result was inactive.

Turning to `CCOC(=O)C(C)(C)Oc1ccc(Cl)cc1`, the result was inactive.

With `N[C@@H](Cc1cc(I)c(Oc2ccc(O)c(I)c2)c(I)c1)C(=O)O`, the outcome was inactive.

Source of the values: PubChem BioAssay (EPA / NIEHS).
